Source: PubChem (Broad Institute)
Many of the other results were omitted from the sample, so hits are more common in it than they were.
IDE exosite inh: displaces the probe from the exo-site of human IDE; P14735; purified IDE, FL-6b probe fluorescence polarization; stronger effect = lower value; z-score at 20 µM; actives 6.3% (n = 17,000); AID 1259349;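 active means z-score of -3 or lower, meaning strong loss of probe binding signal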;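 further: His-tagged human IDE residues 42-1019 made in E. coli with 30 nM FL-6b probe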
Target sequence (P14735 42-1019 limits assumed): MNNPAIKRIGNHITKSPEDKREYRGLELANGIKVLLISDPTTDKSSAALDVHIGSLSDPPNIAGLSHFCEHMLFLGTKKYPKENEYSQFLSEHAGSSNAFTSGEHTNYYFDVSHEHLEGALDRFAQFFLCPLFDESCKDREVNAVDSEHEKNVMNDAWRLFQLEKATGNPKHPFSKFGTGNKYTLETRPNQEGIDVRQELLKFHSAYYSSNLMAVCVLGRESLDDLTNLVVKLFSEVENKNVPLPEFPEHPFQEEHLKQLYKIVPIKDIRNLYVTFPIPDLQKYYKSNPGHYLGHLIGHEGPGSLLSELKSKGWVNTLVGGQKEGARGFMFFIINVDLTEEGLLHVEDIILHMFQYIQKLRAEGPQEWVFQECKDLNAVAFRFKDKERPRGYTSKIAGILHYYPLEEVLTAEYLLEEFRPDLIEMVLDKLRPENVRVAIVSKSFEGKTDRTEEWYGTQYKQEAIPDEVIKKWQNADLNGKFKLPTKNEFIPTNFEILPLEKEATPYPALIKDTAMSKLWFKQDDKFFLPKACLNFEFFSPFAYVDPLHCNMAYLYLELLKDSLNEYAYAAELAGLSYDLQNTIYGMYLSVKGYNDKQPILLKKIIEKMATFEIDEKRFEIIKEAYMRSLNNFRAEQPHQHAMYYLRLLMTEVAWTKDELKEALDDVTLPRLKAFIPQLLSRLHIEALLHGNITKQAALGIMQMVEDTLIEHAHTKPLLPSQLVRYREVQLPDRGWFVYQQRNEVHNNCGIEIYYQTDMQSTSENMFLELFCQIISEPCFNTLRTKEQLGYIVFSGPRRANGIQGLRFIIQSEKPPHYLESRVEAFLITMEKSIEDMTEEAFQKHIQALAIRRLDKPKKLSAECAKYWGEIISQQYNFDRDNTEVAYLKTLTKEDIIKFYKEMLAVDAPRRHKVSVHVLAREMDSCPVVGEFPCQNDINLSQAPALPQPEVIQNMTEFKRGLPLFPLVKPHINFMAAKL
Numbers without * were called inactive.

SMILES	IDE exosite inh
COc1ccc(C#Cc2ccc([C@H]3[C@H]4CN(C(=O)Cc5ccccc5)CCCCN4[C@H]3CO)cc2)cc1	3.1
COc1cccc(-c2ccc([C@@H]3[C@H](CO)N4CCCCN(C(=O)Cc5ccncc5)C[C@@H]34)cc2)c1	-3.9*
O=C(Cc1cccnc1)N1CCCCN2[C@H](CO)[C@@H](c3ccc(/C=C/c4ccccc4)cc3)[C@@H]2C1	-8.8*
N#Cc1cccc(-c2ccc([C@@H]3[C@@H](CO)N4CCCCN(C(=O)Cc5cccnc5)C[C@H]34)cc2)c1	1.1
C/C=C/c1ccc([C@H]2[C@@H](CO)N3CCCCN(C(=O)Cc4ccncc4)C[C@H]23)cc1	0.65
O=C(Cc1ccncc1)N1CCCCN2[C@H](CO)[C@@H](c3ccc(C#Cc4ccccc4F)cc3)[C@H]2C1	-2.5
O=C(Cc1ccccn1)N1CCCCN2[C@@H](CO)[C@H](c3ccc(C#Cc4ccccc4)cc3)[C@@H]2C1	-7.3*
COc1cccc(-c2ccc([C@@H]3[C@@H](CO)N4CCCCN(C(=O)Cc5ccncc5)C[C@H]34)cc2)c1	0.079
O=C(Cc1cccnc1)N1CCCCN2[C@H](CO)[C@@H](c3ccc(C#CC4CCCC4)cc3)[C@H]2C1	1.5
O=C(Cc1ccccc1)N1CCCCN2[C@H](C1)[C@H](c1ccc(C#Cc3ccccc3)cc1)[C@@H]2CO	-4.3*
C[C@H]1CN([C@@H](C)CO)C(=O)CCCn2cc(nn2)CO[C@@H]1CN(C)C(=O)Oc1ccc2ccccc2c1	-0.24
Cc1ccccc1-c1ccc([C@H]2[C@@H](CO)N3CCCCN(C(=O)Cc4ccccn4)C[C@@H]23)cc1	-5.7*
O=C(Cc1ccncc1)N1CCCCN2[C@H](CO)[C@H](c3ccc(C#Cc4ccccc4F)cc3)[C@H]2C1	-4.2*
N#Cc1cccc(-c2ccc([C@H]3[C@H](CO)N4CCCCN(C(=O)Cc5cccnc5)C[C@@H]34)cc2)c1	0.26
C/C=C/c1ccc(C2[C@@H]3CN(Cc4cccnc4)C[C@H]2N3)cc1 (some centres undefined)	-0.36
COc1ccc(C#Cc2ccc([C@@H]3[C@@H](CO)N4CCCCN(C(=O)Cc5ccncc5)C[C@@H]34)cc2)cc1	0.35
COc1ccc(-c2ccc([C@@H]3[C@H](CO)N4CCCCN(C(=O)Cc5ccncc5)C[C@@H]34)cc2)cc1	-2.3
O=C1CNC[C@@H]2[C@@H](c3ccc(Br)cc3)[C@@H](CO)N12	-0.99
O=C(Cc1ccccn1)N1CCCCN2[C@H](CO)[C@@H](c3ccc(-c4ccccc4)cc3)[C@@H]2C1	-2.4
C[C@@H]1CN([C@@H](C)CO)C(=O)CCCn2cc(nn2)CO[C@@H]1CN(C)C(=O)Oc1ccc2ccccc2c1	-0.27
C/C=C/c1ccc(C2[C@@H]3CN(C(=O)CN(C)C)C[C@H]2N3)cc1 (some centres undefined)	0.55
Cc1ccccc1-c1ccc([C@@H]2[C@H]3CN(C(=O)Cc4ccccn4)CCCCN3[C@H]2CO)cc1	-10*
O=C(Cc1ccccc1)N1CCCCN2[C@H](CO)[C@@H](c3ccc(C#Cc4ccccc4)cc3)[C@@H]2C1	-1.3
O=C(Cc1ccccn1)N1CCCCN2[C@@H](CO)[C@@H](c3ccc(-c4ccc(F)cc4)cc3)[C@@H]2C1	1.7
Cc1ccccc1-c1ccc([C@H]2[C@H]3CN(C(=O)Cc4ccccn4)CCCCN3[C@H]2CO)cc1	-0.98
SMILES	IDE exosite inh
CCCNC(=O)N1[C@@H]2Cn3c(ccc(-c4ccccc4OC)c3=O)[C@H]1[C@@H](C(=O)OC)[C@@H]2CO	0.76
O=C(Cc1ccccn1)N1CCCCN2[C@H](C1)[C@H](c1ccc(-c3ccc(F)cc3)cc1)[C@@H]2CO	1.3
O=C(Cc1ccccn1)N1CCCCN2[C@H](CO)[C@H](c3ccc(Br)cc3)[C@H]2C1	-0.15
Cc1ccccc1-c1ccc([C@@H]2[C@H](CO)N3CCCCN(C(=O)Cc4ccccn4)C[C@@H]23)cc1	-16*
COc1cccc(CN2CC3(C2)[C@H](c2ccccc2)[C@H](CO)N3C(=O)Cc2ccccc2)c1	0.88
COc1ccc(C#Cc2ccc([C@H]3[C@@H](CO)N4CCCCN(C(=O)Cc5ccncc5)C[C@H]34)cc2)cc1	0.97
O=C(Cc1ccccn1)N1CCCCN2[C@H](CO)[C@H](c3ccc(-c4ccccc4F)cc3)[C@@H]2C1	-4.2*
C/C=C/c1ccc([C@@H]2[C@H](CO)N3CCCCN(C(=O)Cc4cccnc4)C[C@@H]23)cc1	-0.6
O=C(Cc1ccccn1)N1CCCCN2[C@@H](CO)[C@@H](c3ccc(Br)cc3)[C@@H]2C1	3.2
OC[C@@H]1Nc2ccc(C#Cc3cccnc3)cc2[C@H]2NCC[C@@H]12	-0.33
O=C(Cc1ccccn1)N1CCCCN2[C@@H](CO)[C@H](c3ccc(-c4ccc(F)cc4)cc3)[C@@H]2C1	2.5
O=C(Cc1ccncc1)N1CCCCN2[C@H](CO)[C@@H](c3ccc(C#CC4(O)CCCC4)cc3)[C@@H]2C1	0.2
O=C(Cc1ccccn1)N1CCCCN2[C@H](CO)[C@H](c3ccc(C#Cc4ccccc4)cc3)[C@@H]2C1	-5.2*
N#Cc1ccc(-c2ccc([C@H]3[C@H](CO)N4CCCCN(C(=O)Cc5ccccc5)C[C@@H]34)cc2)cc1	1.2
O=C(Cc1ccccc1)N1CCCCN2[C@H](C1)[C@@H](c1ccc(C#Cc3ccccc3)cc1)[C@@H]2CO	-2.6
COc1ccc(C#Cc2ccc([C@H]3[C@H]4CN(C(=O)Cc5cccnc5)CCCCN4[C@H]3CO)cc2)cc1	-4*
COc1ccc(-c2ccc([C@H]3[C@@H](CO)N4CCCCN(C(=O)Cc5ccccc5)C[C@@H]34)cc2)cc1	0.58
O=C(Cc1cccnc1)N1CCCCN2[C@H](CO)[C@@H](c3ccc(C#CC4CCCC4)cc3)[C@@H]2C1	3.2
COc1ccc(C#Cc2ccc([C@@H]3[C@@H](CO)N4CCCCN(C(=O)Cc5cccnc5)C[C@@H]34)cc2)cc1	2.7
Cc1ccccc1-c1ccc([C@H]2[C@@H](CO)N3CCCCN(C(=O)Cc4ccccn4)C[C@H]23)cc1	-14*
COc1ccc(-c2ccc([C@H]3[C@H](CO)N4CCCCN(C(=O)Cc5ccccc5)C[C@@H]34)cc2)cc1	0.59
O=C(Cc1cccnc1)N1CCCCN2[C@H](C1)[C@@H](c1ccc(C#CC3(O)CCCC3)cc1)[C@@H]2CO	3.1
O=C(Cc1ccccn1)N1CCCCN2[C@@H](CO)[C@H](c3ccc(Br)cc3)[C@@H]2C1	-0.37
O=C(Cc1cccnc1)N1CCCCN2[C@@H](CO)[C@@H](c3ccc(/C=C/c4ccccc4)cc3)[C@@H]2C1	-8.3*
O=C(Cc1ccccn1)N1CCCCN2[C@H](CO)[C@H](c3ccc(-c4ccccc4)cc3)[C@@H]2C1	-0.96
SMILES	IDE exosite inh
O=C(Cc1cccnc1)N1CCCCN2[C@H](CO)[C@@H](c3ccc(C#CC4(O)CCCC4)cc3)[C@@H]2C1	1.5
COc1ccc(C#Cc2ccc([C@@H]3[C@@H](CO)N4CCCCN(C(=O)Cc5ccccc5)C[C@@H]34)cc2)cc1	1.5
CN(C)CC#Cc1ccc([C@@H]2[C@H]3CN(C(=O)Cc4ccccn4)CCCCN3[C@H]2CO)cc1	0.57
COCC#Cc1ccc([C@@H]2[C@@H](CO)N3CCCCN(C(=O)Cc4ccccn4)C[C@@H]23)cc1	-0.26
COc1ccccc1CN1[C@H](CO)[C@@H](c2ccccc2)C12CN(C(=O)Cc1ccccc1)C2	2.2
COc1ccc(C#Cc2ccc([C@@H]3[C@H](CO)N4CCCCN(C(=O)Cc5cccnc5)C[C@@H]34)cc2)cc1	4.6
CCCC#Cc1ccc([C@@H]2[C@H]3CN(C(=O)Cc4ccccn4)CCCCN3[C@H]2CO)cc1	-1.7
